Test results reported in PubChem BioAssay AID2561 (National Center for Advancing Translational Sciences (NCATS), 2010).
Several values for one entry are separate records, joined by “and”; a condition that tells them apart may be missing. Equal entries are not always repeated. Inconclusive results are not listed. Values without a mark were called inactive. Activity calls are given as the source filed them. Calls follow the shape of the dose curve; as a rule, active = well fitted inhibition curve with a large enough effect; inconclusive = small, poorly fitted or top-dose-only effect, or effect the other way; inactive = flat fitted curve, though single readings scatter.

Target: Pyruvate kinase (Leishmania mexicana) (UniProt Q27686)
Assay: Confirmation Assay for Inhibitors of Leishmania Mexicana Pyruvate Kinase (LmPK): for Probe SAR;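 as to activity change, negative = inhibition: plate controls were uninhibited enzyme for no effect and no enzyme wells for full effect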
Conditions: purified LmPK, ATP generation, Kinase-Glo luminescence; series mostly up to 57.5 µM; activity change, negative = inhibition: at the top concentration
Excerpt: NIH Chemical Genomics Center [NCGC] Malcolm Walkinshaw, Hugh Morgan, Linda Gilmore University of Edinburgh, UK MLPCN Grant: 1 R03 MH085697-01 NCGC Assay Overview: Pyruvate kinase (L. Mexicana) (LmPK) enzyme was supplied as a highly purified (>95% pure) sulphate-free preparation from University of Edinburgh, UK and assayed for its ability to generate ATP from ADP using phosphoenolpyruvate (PEP) as a substrate. ATP generation was detected in a coupled reaction by luciferase-mediated luminescence, an ATP-dependent process. Pyruvate kinase substrates, PEP and ADP, were present in the assay at Km and approximately 10-fold below Km respectively. The enzyme was assayed at an intermediate level of activity to screen for both inhibitors and activators.
NCGC Assay Protocol Summary: Three uL of enzyme mix (kept on ice) in assay buffer (50 mM Imidazole pH7.2, 50 mM KCl, 7 mM MgCl2, 0.01% Tween 20, 0.05% BSA) containing PEP (0.5 mM final concentration) and LmPK (0.1 nM final concentration) was dispensed into white solid bottom 1,536 well microtiter plates. 23 nL of compound were delivered by a pin tool and 1 uL of ADP mix in assay buffer (r.t; 0.1 mM final ADP concentration) was added. Plates were incubated at room temperature for 1 hour. Two uL of detection mix (Kinase-Glo, Promega; at 4 degree Celsius protected from light) was added and luminescence read by a ViewLux (Perkin Elmer) at 1 second exposure/plate. Data were normalized to the uninhibited and AC100 inhibition (no enzyme). To monitor activation, the first column contained a five-fold concentration of LmPK (0.5 nM).
Potency is read from the fitted curve at half-maximal effect.

Pyruvate kinase (Leishmania mexicana), sequence (Q27686 whole entry, looked up): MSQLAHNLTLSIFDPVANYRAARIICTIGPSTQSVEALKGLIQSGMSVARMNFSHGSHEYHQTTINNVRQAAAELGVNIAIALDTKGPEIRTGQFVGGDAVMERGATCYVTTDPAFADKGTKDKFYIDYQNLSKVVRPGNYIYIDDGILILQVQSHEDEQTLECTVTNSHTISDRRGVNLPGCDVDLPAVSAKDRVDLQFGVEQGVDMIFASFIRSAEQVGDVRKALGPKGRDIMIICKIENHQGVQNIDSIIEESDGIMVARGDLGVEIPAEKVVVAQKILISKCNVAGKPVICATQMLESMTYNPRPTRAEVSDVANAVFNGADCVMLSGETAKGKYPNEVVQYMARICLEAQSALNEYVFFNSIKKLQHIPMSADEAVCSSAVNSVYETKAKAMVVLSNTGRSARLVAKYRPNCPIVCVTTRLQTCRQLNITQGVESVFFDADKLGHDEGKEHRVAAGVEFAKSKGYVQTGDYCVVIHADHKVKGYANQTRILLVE

| SMILES | Potency | activity change, negative = inhibition [%] |
| --- | --- | --- |
| O=C(O)c1ccccc1SC1=NS(=O)(=O)c2ccccc21 | 4.61 µM (active) and 8.91 µM (active) | – |
| O=S1(=O)N=C(OCc2ccccc2)c2ccccc21 | – | -4.08 |
| CNc1cccc(S(=O)(=O)N2CCN(S(=O)(=O)c3ccc4c(c3)OCCO4)CC2)c1 | – | -4.57 |
| Cc1ccc(-c2nc3cccc(C)n3c2Nc2ccc(F)cc2)o1 | – | 7.79 |
| Cc1ccc(NS(=O)(=O)c2cc3c(cc2/C=C/c2ccccc2)NC(=O)CO3)cc1C | – | 11 |
| COc1ccc(N2C(=O)c3ccccc3C2=O)cc1 | – | 4.39 |
| Cc1ccc(NS(=O)(=O)c2cc3c(cc2N(C)C)NC(=O)CC3)cc1C | – | 5.95 |
| Cc1ccc2nc(-c3ccc(C)o3)c(Nc3ccccc3)n2c1 | – | -1.71 |
| O=C1c2ccccc2C(=O)N1Cc1ccccn1 | – | -7.55 |
| Nc1ccc2c(c1)C(=O)NS2(=O)=O | – | 2.28 |
| COc1ccc(-c2nc3cccc(C)n3c2Nc2ccc(C)cc2)cc1 | – | 1.54 |
| COc1ccc(NS(=O)(=O)c2ccccc2)cc1NS(=O)(=O)c1ccccc1 | – | 31.7 |
| Cc1ccc(NS(=O)(=O)c2cc3c(cc2N2CCCCC2)NC(=O)CC3)cc1C | – | 10.8 |
| COc1ccc(Nc2c(-c3ccc(C)o3)nc3ccccn23)cc1 | – | 22.7 |
| O=C1CCc2cc(S(=O)(=O)NCc3ccccc3)ccc2N1 | – | 12.8 |
| Cc1ccc(NS(=O)(=O)c2ccc3c(c2)CC(=O)N3C)cc1C | – | -0.237 |
| Nc1cc(S(=O)(=O)N2CCN(S(=O)(=O)c3ccc4c(c3)OCCO4)CC2)ccn1 | – | 3.64 |
| Cc1ccc2nc(-c3ccc(C)o3)c(Nc3ccc(F)cc3)n2c1 | – | -21.2 |
| COc1cccc(N2C(=O)c3ccccc3C2=O)n1 | – | -0.188 |
| Cc1ccc(OC2=NS(=O)(=O)c3ccccc32)cc1 | 12.5 µM (active) | – |

| SMILES | Potency | activity change, negative = inhibition [%] |
| --- | --- | --- |
| Cc1ccc(NS(=O)(=O)c2ccc3[nH]c(=O)[nH]c3c2)cc1C | – | 0.937 |
| Cc1ccc(C)c(SC2=NS(=O)(=O)c3cc(C(=O)NCc4ccccc4)ccc32)c1 | 5.8 µM (active) | – |
| Cc1ccn2c(NCc3ccco3)c(-c3ccccc3)nc2c1 | – | -21.3 |
| Cc1ccc(NS(=O)(=O)c2cc3c(cc2F)NC(=O)CC3)cc1C | – | -3.34 |
| CCNc1cccc(S(=O)(=O)N2CCN(S(=O)(=O)c3ccc4c(c3)OCCO4)CC2)c1 | – | 3.57 |
| O=S1(=O)N=C(Oc2ccccc2Br)c2ccccc21 | 5.8 µM (active) | – |
| O=C1c2ccccc2C(=O)N1c1cccnc1 | – | 15.6 |
| O=C1CCc2cc(S(=O)(=O)Nc3ccncc3)ccc2N1 | – | -1.99 |
| COc1cccc2ccc(C3C(=O)c4ccccc4C3=O)nc12 | – | -3.4 |
| Cc1cccc(OC2=NS(=O)(=O)c3ccccc32)c1 | 7.02 µM (active) | – |
| COc1ccc(O)cc1 | – | 10.5 |
| O=S1(=O)N=C(Oc2ccccc2C(F)(F)F)c2ccccc21 | 6.51 µM (active) | – |
| Cc1ccc(-c2nc3ccccn3c2Nc2ccc(F)cc2)o1 | – | 9.62 |
| O=C1CCc2cc(S(=O)(=O)Nc3cccc(F)c3)ccc2N1 | – | 10.2 |
| Cc1sc(C)c2c1C(=O)NS2(=O)=O | – | 2.41 |
| O=S1(=O)N=C(Sc2cc(C(F)(F)F)cc(C(F)(F)F)c2)c2ccccc21 | 2.91 µM (active) | – |
| Cc1ccc(NS(=O)(=O)c2ccc3c(c2)CCC(C)(C)O3)cc1C | – | 9.34 |
| Cc1ccc(Nc2c(-c3ccc(C)o3)nc3cccc(C)n23)cc1 | – | 10.8 |
| COc1cc(N2C(=O)c3ccccc3C2=O)c2ncccc2c1 | – | 14 |
| COc1ccccc1N1C(=O)c2ccccc2C1=O | – | 27.3 |
